Compound activity deposited in PubChem BioAssay by several laboratories.
Granule exo inh – blocks lytic granule exocytosis. TALL-104 LAMP-1 surface exposure, flow cytometry; cells stimulated with thapsigargin and PMA. inhibition, % at 10 µM. actives 0.66% (n = 360,000). AID 651702;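 active = inhibition above about 55%, limit read from the data; inconclusive = no clear call, values can overlap the other calls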
GASC-1 inh – inhibitors of human GASC-1 (JMJD2C) demethylase; GST-JMJD2C(1-420) H3K9me3 demethylation, DELFIA europium; inhibition, % at 2.35 µM; actives 0.069% (n = 330,000); AID 2099;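 active = more than half of a compound's replicate wells show inhibition beyond 50%, single wells judged on their own value; inconclusive = some, but no more than half, of replicates pass 50% inhibition; inactive = no replicate passes 50% inhibition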;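 note: signal counts dimethyl H3K9 product captured on neutravidin plate; 0% = median of DMSO wells and 100% = 0.3 times that DMSO median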
Target sequence (Q9H3R0 1-420 limits assumed): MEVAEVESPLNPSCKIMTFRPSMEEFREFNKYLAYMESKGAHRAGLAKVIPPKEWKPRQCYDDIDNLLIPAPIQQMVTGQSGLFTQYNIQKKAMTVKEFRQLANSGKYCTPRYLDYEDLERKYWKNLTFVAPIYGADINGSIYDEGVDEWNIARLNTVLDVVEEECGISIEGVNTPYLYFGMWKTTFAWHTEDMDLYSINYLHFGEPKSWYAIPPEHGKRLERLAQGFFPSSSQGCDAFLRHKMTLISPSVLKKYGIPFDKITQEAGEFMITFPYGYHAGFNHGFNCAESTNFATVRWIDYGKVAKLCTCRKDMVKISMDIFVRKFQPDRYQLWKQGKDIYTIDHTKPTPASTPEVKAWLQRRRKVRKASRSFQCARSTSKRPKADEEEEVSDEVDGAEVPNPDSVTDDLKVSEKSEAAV
M18AAP inhibitor – blocks P. falciparum M18 aspartyl aminopeptidase; AID 1822; actives 1.2% (n = 290,000); inhibition, % at 7.35 µM; recombinant PfM18AAP, H-Glu-NHMec fluorogenic cleavage;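 active = inhibition above the campaign mean inhibition over all tested compounds plus 3 SD, cut at about 28% in these data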;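 note: 0% = plate median of test compound wells and 100% = 2 mM ZnCl2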
MIN6 prolif – induces beta-cell replication in MIN6 cells; MIN6 cells proliferation, ATPlite luminescence, 48 h; cells starved in 0.2% serum; 100% = growth in 10% serum; proliferation, % at 10 µM; actives 0.29% (n = 330,000);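 active = compounds whose signal lies at least 3.5 SD above the mean of all wells on their plate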;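 note: 0% = DMSO-treated cells in low-serum medium and 100% = 10% serum control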
SMARCA2 act – SMARCA2 function activation, primary screen | MG213 cells, MMTV-luciferase reporter, dexamethasone, overnight | activation, % at 9.1 µM | actives 1% (n = 370,000) | AID 652017; in the data active = activation above about 7.8%;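 note: 0% = vehicle wells and 100% = reference activator wells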
ALR H2O2 inh – blocks human ALR sulfhydryl oxidase activity; P55789; purified ALR, DTT oxidation, H2O2 HRP-luminol luminescence; inhibition, % (no concentration beside the values); actives 3.8% (n = 290,000); AID 485317;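 active = mean replicate inhibition above about 79%, with every replicate also reaching it, limit read from the data; inconclusive = only one of the two criteria met; inactive = mean below limit and not every replicate reaching it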
Target sequence (P55789 whole entry, looked up): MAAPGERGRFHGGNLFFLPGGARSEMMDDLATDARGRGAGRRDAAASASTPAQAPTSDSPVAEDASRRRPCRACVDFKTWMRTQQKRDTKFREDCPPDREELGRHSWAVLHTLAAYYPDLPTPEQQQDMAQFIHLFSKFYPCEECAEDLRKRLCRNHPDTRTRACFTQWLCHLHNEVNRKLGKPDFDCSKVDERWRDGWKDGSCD
Numbers without * were called inactive; ? = inconclusive; . = no result given; ! = not confirmed by another sample. Hits are enriched below; roughly 5.4% of the tested compounds scored in any of these assays.

SMILES	Granule exo inh	GASC-1 inh	M18AAP inhibitor	MIN6 prolif	SMARCA2 act	ALR H2O2 inh
Cc1cc(C(=O)N(C)C2CCCCC2)no1	2.7	4.2	-13.7	5.3	-1.2	-2.0
CCCc1[nH][nH]c(=O)c1C(c1ccc(Br)cc1)C(C#N)C#N (configuration not stated)	1.0	-1.6	5.8	-0.8	-4.2	94.5*
Cc1occc1-c1nnc(SCC(=O)Nc2ccc3ncccc3c2)n1-c1ccccc1	.	.	.	.	1.4	.
C/C(CC(=O)NCc1ccco1)=N\NC(=O)CC#N	5.3	1.8	30.3*	-0.6	-3.0	9.6
C/C(=N\N(Cc1ccccc1)c1ccccc1)c1ccncc1	-0.7	-6.8	0.1	1.5	-3.2	99.0*
CN(C)c1ccc(C(O)P(=O)(OC2CCCCC2)OC2CCCCC2)cc1 (configuration not stated)	-3.5	-4.1	14.0	1.7	-3.1	96.8*
CC(=O)c1ccc(NC(=O)CC2Nc3cccc4cccc(c34)NC2=O)cc1 (configuration not stated)	-1.9	-1.4	28.6*	-3.0	-0.1	.
COc1cc(/C=C2/SC(=O)NC2=O)ccc1OC(=O)c1ccco1	7.4	-5.9	-8.1	-1.8	1.9	21.6
COc1cccc(-c2nc(CS(=O)(=O)CC(=O)NCCc3ccccc3)c(C)o2)c1	-0.3	16.0	0.7	-1.6	-2.4	8.6
COc1ccc(CCN2CCCC(CN(C)C(=O)c3cc(C)oc3C)C2)cc1 (configuration not stated)	16.7	-1.6	2.5	1.8	7.8*	5.3
O=C(NCc1ccco1)c1ccc2c(c1)N(Cc1ccc(Cl)cc1)CCS2	-2.0	-2.5	4.0	-5.6	-3.5	72.9
CCOC(=O)[C@]12CCCC=C1N(CCCOC)C(=O)[C@@H]2CC(=O)NCCCN1CCCC1=O	.	.	.	.	0.2	.
Oc1ccc(Nc2ccnc3cc(Cl)ccc23)cc1	34.3	-13.0	-12.1	-4.3	7.2	28.2
COc1ccc(-c2cc(C(=O)N3CCN(c4ccccc4O)CC3)c3ccccc3n2)cc1OC	-5.1	-1.7	31.1*	-5.2	-0.1	5.3
CCCC[C@H]1C2CC(OC(=O)Nc3ccccc3C)C(C2)[C@H]2CCCCN21 (some centres not stated)	.	.	.	.	-2.5	.
CC(=O)n1nc(-c2ccncc2)nc1SCC(=O)Nc1cccc(Cl)c1	7.1	-42.6	-6.2	.	0.1	.
O=S(=O)(/N=C(/Sc1ccccc1)c1ccccc1)c1ccccc1	2.3	91.8	1.2	-5.8	-2.0	97.9*
CCN(Cc1ccc(NC(C)=O)cc1)CC1CCCN(CCc2cccc(OC)c2)C1 (configuration not stated)	50.8	12.4	-6.9	-0.9	-1.0	-0.3
CC(=O)/C(=N\Nc1ccccc1)Sc1cccc2cccnc12	4.7	-10.3	30.9*	-2.4	-0.7	6.2
Cc1ccc(-c2nc(C3CCCN(S(=O)(=O)c4ccc(C)c(C)c4)C3)no2)cc1 (configuration not stated)	.	.	.	.	-1.1	.
O=C(/C=C/c1ccc(NC(=O)c2ccccc2-c2ccccc2C(=O)O)cc1)c1ccccc1	-1.4	-1.3	-12.6	-4.9	1.6	98.4*
COc1ccc(C2=NN(c3ccccc3)C(c3cn(CCC(=O)O)nc3-c3ccccc3)C2)cc1 (configuration not stated)	-3.0	3.7	-2.8	-3.1	1.4	94.4*
O=C(O)C1CC(c2ccccc2)=Nc2ccccc2S1 (configuration not stated)	-8.9	-6.6	11.3	-1.9	3.4	.
COC(=O)c1c(-c2ccc(C(C)(C)C)cc2)csc1NC(=O)C1C2CCC(O2)C1C(=O)O (configuration not stated)	-1.8	9.2	28.2*	-5.1	-1.2	35.6
O=C(CSc1nnc(COc2ccccc2)n1-c1ccccc1)Nc1ccc2c(c1)OCCO2	.	.	.	.	-4.3	.
SMILES	Granule exo inh	GASC-1 inh	M18AAP inhibitor	MIN6 prolif	SMARCA2 act	ALR H2O2 inh
COc1ccc(CN2C(=O)C(CC(=O)NCc3cccc4ccccc34)CC(C(=O)N(C(C)C)C(C)C)=C2C)cc1 (configuration not stated)	-1.0	.	.	.	1.2	.
CN1/C(=C/C(=O)c2ccc(Cl)cc2)Sc2cc3c(cc21)OCO3	2.1	1.0	31.6*	-4.0	6.1	.
O=C(CN1CCN(c2ccc(F)cc2)CC1)NCc1ccc(F)cc1	-4.4	.	9.0	-6.1	-3.7	.
CCN(CCNC(=O)CCCn1nc(C)n2c(cc3sccc32)c1=O)c1ccccc1	-1.4	-7.4	-8.0	5.0	0.2	98.4*
COc1ccccc1CNc1nc(NCc2ccccc2OC)c2sccc2n1	-2.5	.	.	.	-6.9	.
O=C1C(Cl)=C(NCC2CCCO2)C(=O)N1C1CCCCC1 (configuration not stated)	-0.3	17.6	5.2	0.1	-1.6	97.7*
COc1cc(/C=C2\SC(=S)N(NC(C)=O)C2=O)ccc1OC(=O)c1ccco1	-8.1	1.8	.	-4.8	0.2	97.7*
Cc1cccc(NC(=O)C2CCN(S(=O)(=O)c3cccc4nsnc34)CC2)n1	0.2	51.7*	-6.5	0.4	-5.5	-2.8
Cc1[nH]c2ccccc2c1/C=N/NC(=O)CNC(=O)c1ccco1	-6.3	0.5	2.7	1.9	0.1	95.0*
COC(=O)[C@]12C[C@H](CC(=O)N3CCCCC3)C(=O)N(Cc3ccc(Cl)cc3Cl)C1=C[C@H](C(C)(C)C)O[C@@H]2C	.	.	.	.	-2.3	.
CC1(C(=O)Nc2cnc3ccccc3c2)CCN1C(=O)C/C=C/c1ccccc1 (configuration not stated)	-5.3	.	.	.	0.6	.
Cc1ccc(S(=O)(=O)NNC(=O)Nc2ccc(Cl)cc2)cc1	6.8	-1.7	2.4	-0.6	8.8*	-1.4
COCCCNc1nc2c(-c3ccc(Cl)cc3)nnn2c2ccccc12	2.7	-2.4	-2.3	1.9	-0.8	-12.7
COc1cc(C23CCCN(CCC(C(C)(C)C)C2)C32OCCO2)cc(OC)c1OC (configuration not stated)	6.9	.	.	.	-4.5	.
O=C(Nc1ccccc1)Nc1nc(-c2ccccc2)cs1	-5.4	0.3	-7.8	0.9	-5.2	-0.8
S=c1nc(-c2sccc2OCc2ccc(Cl)cc2Cl)[nH][nH]1	3.6	-5.0	-1.6	-2.9	-1.2	96.5*
COc1cc(N=c2ssnc2Cl)c(OC)cc1Cl	98.9*!	5.1	29.2*	-7.2	-0.8	-11.2
Cn1c(-c2cc(Br)ccc2O)n[nH]c1=S	4.5	.	7.3	1.3	-0.7	98.0*
CCOC(=O)[C@@]12CCCC3=C1N(CCC3)C(=O)[C@H]2CC(=O)NCCCN1CCCC1=O	.	.	.	.	-1.5	.
CCOc1cc(/C=N/NC(=O)CCn2nnc3ccccc32)ccc1O	-3.7	-2.5	6.1	1.2	-3.3	99.5*
